In PubChem BioAssay (EPA / NIEHS) one finds AC50 and outcome data, which are given here for eight compounds.

In assay [1] the target is PGR (gene 5241) (UniProt P06401). As to the kind of experiment: TOX21_PR_LUC_Followup_Antagonist: Tox21 HEK293 Progesterone Receptor (PR) Antagonism Luciferase Follow-Up Assay (AID 2283938).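 Note: curve fitted upward as signal gain over DMSO baseline despite antagonist label.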 The gist of the method: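 Luciferase reporter in HEK293-PR-A-luc cells: 16 h compound treatment at 37C, ONE-Glo luminescence detection, DMSO as negative control and baseline.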
Assay [2] is described as follows: TOX21_PR_LUC_Followup_Antagonist_viability: Viability Assessment in the Tox21 HEK293 Progesterone Receptor (PR) Antagonism Luciferase Follow-Up Assay (AID 2283940). The gist of the method:
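Viability counter-readout: cellular ATP measured by luciferase luminescence after 16 h compound exposure at 37C of HEK293-PR-A-luc cells, which had been cultured in charcoal-stripped serum and seeded 5 h beforehand.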

The target of assay [3] is THRB (gene 7068) (UniProt P10828). As to the kind of experiment: TOX21_TRB_BLA_Antagonist_Followup_ratio: Tox21 Thyroid Hormone Receptor beta Antagonism Beta-lactamase (BLA) Follow-Up Assay, Ratio (AID 2283958). The gist of the method: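 Beta-lactamase reporter ratio (460/530 nm, CCF4-AM substrate, 2 h room temperature) was read in TRb-bla HEK293T cells after 18 h compound treatment (11 concentrations, triplicate) at 37C in 2% charcoal-stripped FBS medium. Loss of signal fitted against DMSO.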

Assay [4] in a line: TOX21_TRB_BLA_Antagonist_Followup_viability: Viability Assessment in the Tox21 Thyroid Hormone Receptor beta Antagonism Beta-lactamase (BLA) Follow-Up Assay (AID 2283961). The gist of the method: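 In the same wells as the reporter read, cell health was gauged by CellTiter-Glo ATP luminescence, with signal loss indicating reduced viability. Cells had been exposed to test compounds for 18 h.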

The target of assay [5] is THRB (gene 7068) (UniProt P10828). As to the kind of experiment: TOX21_TRB_COA_Antagonist_Followup_ratio: Tox21 Thyroid Hormone Receptor beta Antagonism through Coactivator Recruitment Follow-Up Assay, Ratio (AID 2283967). The gist of the method:
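Coactivator recruitment to the GST-tagged TRb ligand-binding domain (5.0 nM) was read as the 520/495 nm TR-FRET ratio, using 200 nM fluorescein SRC-2 peptide and 2 nM terbium anti-GST. Scaled between DMSO and T3 wells; loss of signal fitted.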

In assay [6] the target is Retinoic acid receptor RXR-alpha (Homo sapiens) (UniProt P19793). As to the kind of experiment: TOX21_TR_RXR_BLA_Antagonist_Followup_ratio: Tox21 Thyroid Hormone Receptor beta Retinoid X Receptor alpha (RXRa) Antagonism Beta-lactamase (BLA) Follow-Up Assay, Ratio (AID 2283972). The gist of the method: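 Compounds were tested in triplicate at 11 concentrations on RXRa-bla HEK293T cells for 16 h. Substrate cleavage ratio, normalized to DMSO, gave the endpoint.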

Assay [7] can be described thus: CCTE_Harrill_HTTr_Viability_DMEM_6hr: (Pilot) CCTE's 6-hour Cell Viability Assessment for the High-Throughput Transcriptomics (HTTr) Platform, in MCF-7 cells cultured in DMEM + 10% fetal bovine serum, Harrill Lab (AID 2283973; active = hit-call score of the fitted dose curve at least 0.9, where 1 is the maximum; inactive = score below 0.9). The gist of the method:
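Propidium iodide uptake imaged by high-content analysis after six hours of chemical treatment in an eight-concentration series. Cells: MCF-7 grown in DMEM with 10% fetal bovine serum; DMSO as baseline.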

Assay [8] is described as follows: CCTE_Harrill_HTTr_Viability_DMEM_12hr: (Pilot) CCTE's 12-hour Cell Viability Assessment for the High-Throughput Transcriptomics (HTTr) Platform, in MCF-7 cells cultured in DMEM + 10% fetal bovine serum, Harrill Lab (AID 2283974; active = hit-call score of the fitted dose curve at least 0.9, where 1 is the maximum; inactive = score below 0.9). The gist of the method:
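Propidium iodide dye exclusion imaged by high-content microscopy after 12 h chemical exposure (eight concentrations) of MCF-7 cells grown in DMEM plus 10% FBS; values fitted in both directions relative to DMSO.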

A short description of assay [9]: CCTE_Harrill_HTTr_Viability_DMEM_24hr: (Pilot) CCTE's 24-hour Cell Viability Assessment for the High-Throughput Transcriptomics (HTTr) Platform, in MCF-7 cells cultured in DMEM + 10% fetal bovine serum, Harrill Lab (AID 2283975; active = hit-call score of the fitted dose curve at least 0.9, where 1 is the maximum; inactive = score below 0.9). The gist of the method: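 Pilot study: propidium iodide dye exclusion, imaged by high content microscopy, after 24 h compound exposure (eight concentrations) in MCF-7 cultured in DMEM + 10% fetal bovine serum; DMSO served as negative control and baseline.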

Assay [10] deals with PGR (gene 5241) (UniProt P06401). Put plainly: TOX21_PR_LUC_Followup_Agonist: Tox21 HEK293 Progesterone Receptor (PR) Agonism Luciferase Follow-Up Assay (AID 2283937; active = hit-call score of the fitted dose curve at least 0.9, where 1 is the maximum; inactive = score below 0.9). The gist of the method:
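Agonism scored as luciferase induction over DMSO, read by ONE-Glo after 30 min at RT. Compounds were incubated 16 h at 37C on HEK293-PR-A-luc cells (3,000/well, pre-plated 5 h) previously grown 5 days in charcoal-stripped serum.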

The nature of assay [11]: TOX21_PR_LUC_Followup_Agonist_viability: Viability Assessment in the Tox21 HEK293 Progesterone Receptor (PR) Agonism Luciferase Follow-Up Assay (AID 2283941).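 Note: loss of signal means cytotoxicity so actives lower viability.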 The gist of the method: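 Cytotoxicity counter-readout in the PR-A luciferase reporter line HEK293, with 16 h compound exposure at 37C after cells were cultured in charcoal-stripped serum. Cellular ATP quantified by CellTiter-Glo luminescence.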

Assay [12] deals with T1, Thyroid hormone receptor alpha (Rattus norvegicus) + Thyroid hormone receptor beta (Rattus norvegicus) (UniProt P18113+P63059). As to the kind of experiment: TOX21_TR_LUC_GH3_Antagonist_Followup: Tox21 GH3 Thyroid Hormone Receptor Antagonism Luciferase Follow-Up Assay (AID 2283942). The gist of the method: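 Loss of T3-driven (1.0 nM final) reporter activity in GH3 cells was read by ONE-Glo luminescence after 24 h incubation at 37C; 15-point compound series spanned 92 uM to 5nM final, 1,500 cells/well.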

Assay [13] deals with T1, Thyroid hormone receptor alpha (Rattus norvegicus) + Thyroid hormone receptor beta (Rattus norvegicus). As to the kind of experiment: TOX21_TR_LUC_GH3_Agonist_Followup: Tox21 GH3 Thyroid Hormone Receptor Agonism Luciferase Follow-Up Assay (AID 2283939). The gist of the method: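 Agonist-mode confirmatory run: 15 concentrations (5 nM to 92 uM final) on GH3 rat pituitary cells, 24 h at 37C/5% CO2, T3 as positive control. Luminescence read with ONE-Glo after 30 min.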

The target in assay [14] is THRA (gene 7067) (UniProt P10827). Put plainly: TOX21_TRA_COA_Agonist_Followup_ratio: Tox21 Thyroid Hormone Receptor alpha Agonism through Coactivator Recruitment Follow-Up Assay, Ratio (AID 2283948; active = hit-call score of the fitted dose curve at least 0.9, where 1 is the maximum; inactive = score below 0.9). The gist of the method:
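Agonist-mode biochemical TR-FRET with TRα LBD and SRC-2 coactivator peptide; activity expressed as percent of T3 response over DMSO baseline.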

Assay [15] concerns the target THRB (gene 7068) (UniProt P10828). Put plainly: TOX21_TRB_BLA_Agonist_Followup_ratio: Tox21 Thyroid Hormone Receptor beta Agonism Beta-lactamase (BLA) Follow-Up Assay, Ratio (AID 2283954). The gist of the method:
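Agonist mode: compounds (11-point, triplicate) incubated 18 h with HEK293T cells carrying GAL4-DBD/human TRβ-LBD and UAS-β-lactamase. Blue/green (460/530 nm) FRET ratio read after 2 h CCF4-AM loading; CellTiter-Glo viability run in the same plates.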

Assay [16] in a line: TOX21_TRB_BLA_Agonist_Followup_viability: Viability Assessment in the Tox21 Thyroid Hormone Receptor beta Agonism Beta-lactamase (BLA) Follow-Up Assay (AID 2283956). The gist of the method:
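Viability was read as CellTiter-Glo luminescence in the same wells as the TRb-bla agonist read-out. HEK293T GAL4-TRb LBD cells were treated for 18 h (37C, 5% CO2) at 11 concentrations in triplicate. Fits were bidirectional versus DMSO baseline.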

The target in assay [17] is THRB (gene 7068) (UniProt P10828). As to the kind of experiment: TOX21_TRB_COA_Agonist_Followup_ratio: Tox21 Thyroid Hormone Receptor beta Agonism through Coactivator Recruitment Follow-Up Assay, Ratio (AID 2283963; active = hit-call score of the fitted dose curve at least 0.9, where 1 is the maximum; inactive = score below 0.9). The gist of the method: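 Cell-free TR-FRET coactivator recruitment: GST-tagged TRβ LBD (5.0 nM) with 0.10% BSA incubated with compound, then fluorescein-SRC-2 peptide (200 nM) and Tb-anti-GST antibody (2 nM) added. 520:495 nm ratio normalized to DMSO (0%) and T3 (100%).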

Assay [18] concerns the target Retinoic acid receptor RXR-alpha (Homo sapiens) (UniProt P19793). Put plainly: TOX21_TR_RXR_BLA_Agonist_Followup_ratio: Tox21 Thyroid Hormone Receptor beta Retinoid X Receptor alpha (RXRa) Agonism Beta-lactamase (BLA) Follow-Up Assay, Ratio (AID 2283968). The gist of the method:
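Agonist mode: compounds given to RXRa-bla HEK293T cells at 11 concentrations, triplicate, 16 h at 37C/5% CO2. Readout is the 460:530 nm blue/green ratio after 2 h substrate loading at room temperature; DMSO baseline, 9-cis retinoic acid control.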

A short description of assay [19]: TOX21_TR_RXR_BLA_Agonist_Followup_viability: Viability Assessment in the Tox21 Thyroid Hormone Receptor beta Retinoid X Receptor alpha (RXRa) Agonism Beta-lactamase (BLA) Follow-Up Assay (AID 2283970). The gist of the method: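 CellTiter-Glo ATP luciferase read-out of cell viability, multiplexed with the beta-lactamase reporter run. RXRa-bla HEK293T cells in charcoal-stripped serum medium were exposed 16 h at 37C; data fitted both directions relative to DMSO.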

Assay [20] concerns the target THRA (gene 7067) (UniProt P10827). As to the kind of experiment: TOX21_TRA_COA_Antagonist_Followup_ratio: Tox21 Thyroid Hormone Receptor alpha Antagonism through Coactivator Recruitment Follow-Up Assay, Ratio (AID 2283953). The gist of the method:
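GST-TRα LBD 2.5 nM, BSA 0.10%, + cpd; then FITC-SRC-2 peptide 200 nM + Tb-anti-GST Ab 2 nM. TR-FRET ratio 520/495 nm. Norm: DMSO = 0%, T3 = 100%.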

The structures appear in SMILES notation. Inconclusive results are not listed. Active and inactive are the calls of the source. Rule for the calls, unless noted: active = hit-call score of the fitted dose curve at least 0.9, where 1 is the maximum; inconclusive = response in the unintended direction; inactive = score below 0.9.

Chain of THRB (gene 7068) (P10828 whole entry, looked up, the tested form may be a part): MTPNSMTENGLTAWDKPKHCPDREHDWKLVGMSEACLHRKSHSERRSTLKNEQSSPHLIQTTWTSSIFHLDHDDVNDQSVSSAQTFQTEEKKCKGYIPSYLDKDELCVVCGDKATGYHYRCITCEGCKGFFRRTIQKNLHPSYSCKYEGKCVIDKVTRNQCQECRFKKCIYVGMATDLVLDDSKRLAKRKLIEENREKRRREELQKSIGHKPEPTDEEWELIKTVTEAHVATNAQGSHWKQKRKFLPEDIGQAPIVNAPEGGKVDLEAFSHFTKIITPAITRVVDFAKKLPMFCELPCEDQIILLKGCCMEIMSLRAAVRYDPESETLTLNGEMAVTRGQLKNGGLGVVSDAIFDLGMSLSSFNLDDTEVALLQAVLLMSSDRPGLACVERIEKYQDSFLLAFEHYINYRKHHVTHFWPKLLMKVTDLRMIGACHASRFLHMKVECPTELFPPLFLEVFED
Chain of Retinoic acid receptor RXR-alpha (Homo sapiens) (P19793 whole entry, looked up): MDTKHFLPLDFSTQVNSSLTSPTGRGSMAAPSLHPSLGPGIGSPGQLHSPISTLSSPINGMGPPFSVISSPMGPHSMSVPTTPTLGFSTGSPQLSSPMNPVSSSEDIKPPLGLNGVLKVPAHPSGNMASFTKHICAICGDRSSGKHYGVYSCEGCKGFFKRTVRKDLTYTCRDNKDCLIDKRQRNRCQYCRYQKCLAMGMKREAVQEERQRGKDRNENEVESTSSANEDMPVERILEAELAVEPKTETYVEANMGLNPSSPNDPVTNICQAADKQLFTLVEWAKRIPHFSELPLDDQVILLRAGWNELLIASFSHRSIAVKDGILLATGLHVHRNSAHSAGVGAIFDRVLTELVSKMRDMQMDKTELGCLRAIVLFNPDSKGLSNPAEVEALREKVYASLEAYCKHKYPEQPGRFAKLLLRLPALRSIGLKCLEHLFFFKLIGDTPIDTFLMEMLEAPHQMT
Chain of PGR (gene 5241) (P06401 whole entry, looked up): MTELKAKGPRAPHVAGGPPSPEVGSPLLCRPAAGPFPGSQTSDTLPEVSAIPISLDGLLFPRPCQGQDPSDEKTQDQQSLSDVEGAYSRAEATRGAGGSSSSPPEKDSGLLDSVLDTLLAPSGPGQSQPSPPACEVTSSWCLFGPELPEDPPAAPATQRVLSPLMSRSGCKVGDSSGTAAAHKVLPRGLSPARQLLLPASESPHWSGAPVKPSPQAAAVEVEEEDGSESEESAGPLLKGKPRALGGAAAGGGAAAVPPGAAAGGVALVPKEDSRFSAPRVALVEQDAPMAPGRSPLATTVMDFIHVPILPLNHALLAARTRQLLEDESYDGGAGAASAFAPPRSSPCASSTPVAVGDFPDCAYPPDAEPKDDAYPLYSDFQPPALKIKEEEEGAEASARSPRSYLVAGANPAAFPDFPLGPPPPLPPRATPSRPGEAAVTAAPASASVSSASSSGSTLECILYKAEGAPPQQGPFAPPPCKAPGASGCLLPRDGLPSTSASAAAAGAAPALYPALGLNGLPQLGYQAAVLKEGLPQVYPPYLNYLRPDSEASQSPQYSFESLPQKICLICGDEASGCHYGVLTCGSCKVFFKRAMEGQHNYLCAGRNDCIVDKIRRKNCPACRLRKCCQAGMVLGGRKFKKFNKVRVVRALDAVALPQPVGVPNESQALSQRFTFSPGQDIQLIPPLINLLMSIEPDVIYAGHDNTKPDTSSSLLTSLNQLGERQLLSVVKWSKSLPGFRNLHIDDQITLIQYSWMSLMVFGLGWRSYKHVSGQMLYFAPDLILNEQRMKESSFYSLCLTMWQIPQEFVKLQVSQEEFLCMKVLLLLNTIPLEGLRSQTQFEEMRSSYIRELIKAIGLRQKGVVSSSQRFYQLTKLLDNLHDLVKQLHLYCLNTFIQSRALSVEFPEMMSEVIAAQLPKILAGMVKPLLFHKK
Chain of THRA (gene 7067) (P10827 whole entry, looked up, the tested form may be a part): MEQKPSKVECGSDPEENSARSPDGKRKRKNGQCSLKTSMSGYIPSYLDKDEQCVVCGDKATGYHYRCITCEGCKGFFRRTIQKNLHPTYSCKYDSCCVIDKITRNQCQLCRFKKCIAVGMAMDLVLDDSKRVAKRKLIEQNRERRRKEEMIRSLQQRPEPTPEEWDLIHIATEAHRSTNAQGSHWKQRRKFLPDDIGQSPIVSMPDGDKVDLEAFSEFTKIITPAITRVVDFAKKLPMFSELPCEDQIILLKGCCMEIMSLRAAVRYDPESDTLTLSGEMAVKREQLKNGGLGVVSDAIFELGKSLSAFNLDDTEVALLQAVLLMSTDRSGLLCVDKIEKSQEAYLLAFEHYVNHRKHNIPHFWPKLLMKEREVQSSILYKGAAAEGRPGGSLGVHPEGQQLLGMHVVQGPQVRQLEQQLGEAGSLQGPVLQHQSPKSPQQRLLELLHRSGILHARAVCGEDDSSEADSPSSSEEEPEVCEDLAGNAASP
T1 sequence (P63059 whole entry, looked up): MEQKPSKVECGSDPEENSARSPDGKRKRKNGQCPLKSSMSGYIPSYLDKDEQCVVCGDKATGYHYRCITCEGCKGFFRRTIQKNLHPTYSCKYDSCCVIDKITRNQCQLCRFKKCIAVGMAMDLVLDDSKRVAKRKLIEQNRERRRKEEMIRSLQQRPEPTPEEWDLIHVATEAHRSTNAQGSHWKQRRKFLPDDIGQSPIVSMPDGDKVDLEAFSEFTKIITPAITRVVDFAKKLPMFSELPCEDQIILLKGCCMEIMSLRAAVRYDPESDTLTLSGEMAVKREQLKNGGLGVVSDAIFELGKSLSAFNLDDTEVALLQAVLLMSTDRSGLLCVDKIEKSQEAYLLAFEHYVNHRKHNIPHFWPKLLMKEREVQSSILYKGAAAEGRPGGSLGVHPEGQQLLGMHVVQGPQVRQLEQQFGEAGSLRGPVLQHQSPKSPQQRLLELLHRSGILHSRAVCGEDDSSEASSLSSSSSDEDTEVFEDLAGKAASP
T1 sequence (P18113 whole entry, looked up): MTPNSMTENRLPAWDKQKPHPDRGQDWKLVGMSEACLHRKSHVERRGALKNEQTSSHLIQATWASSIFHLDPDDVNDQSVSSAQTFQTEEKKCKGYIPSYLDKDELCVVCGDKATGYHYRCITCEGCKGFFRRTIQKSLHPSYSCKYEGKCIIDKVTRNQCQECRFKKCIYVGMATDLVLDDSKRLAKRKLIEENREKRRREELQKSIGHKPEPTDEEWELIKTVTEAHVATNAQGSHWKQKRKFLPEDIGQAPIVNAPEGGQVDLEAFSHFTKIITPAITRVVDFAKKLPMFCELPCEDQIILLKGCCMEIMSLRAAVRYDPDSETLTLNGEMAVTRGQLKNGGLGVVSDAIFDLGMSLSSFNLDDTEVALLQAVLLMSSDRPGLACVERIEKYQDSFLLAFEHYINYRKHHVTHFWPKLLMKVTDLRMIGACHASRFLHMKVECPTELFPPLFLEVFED

Take `CCOP(=S)(OCC)Oc1ccc([N+](=O)[O-])cc1`: the AC50 with PGR (gene 5241) [1] was 4.86 µM (active). Also, the result in [2] was inactive.
`CON=C(C(=O)OC)c1ccccc1CON=C(C)c1cccc(C(F)(F)F)c1`: the result (with THRB (gene 7068) [3]; in assay [4]; in the assay with THRB (gene 7068) [5]; in assay [6]; in assay [7]; in [8]) was inactive. Moreover, in assay [9], the outcome was inactive.
As to `CCC(=O)Nc1ccc(Cl)c(Cl)c1`, the call (in the assay with PGR (gene 5241) [10]; with PGR (gene 5241) [1]; in assay [2]; in assay [11]) was inactive.
`CC(C1CC1)C(O)(Cn1cncn1)c1ccc(Cl)cc1` (stereo not given): the result in assay [7], in assay [8] and in assay [9] was inactive.
On to `C=C(C)[C@H]1Cc2c(ccc3c2O[C@@H]2COc4cc(OC)c(OC)cc4[C@@H]2C3=O)O1`, for which the AC50 in assay [12] was 5.29 µM (active); with THRB (gene 7068) [3], 1.52 µM (active); in assay [4], 6.16 µM (active); in assay [9], 0.0311 µM (active). The result (with THRB (gene 7068) [5]; in assay [6]; in assay [7]; in assay [8]) was inactive.
As for `C[N+]1(C)CCCCC1`, the result (in assay [13]; in the assay with THRA (gene 7067) [14]; with THRB (gene 7068) [15]; in [16]; in the assay with THRB (gene 7068) [17]; in [18]) was inactive. In addition, the compound was classed as inactive in assay [19].
For the compound `CCNc1nc(Cl)nc(NC(C)(C)C#N)n1`, the result in assay [7], in [8] and in [9] was inactive.
With `CSC1=N[C@@](C)(c2ccccc2)C(=O)N1Nc1ccccc1`, the outcome (in assay [12]; with THRA (gene 7067) [20]; with THRB (gene 7068) [3]; in assay [4]; with THRB (gene 7068) [5]; in assay [6]) was inactive.

What is called AC50 is the concentration giving half of the maximal activity seen.
